# Test results: PubChem BioAssay (NCI)
# Values joined by “and” are separate entries in the source; they are usually repeats but may differ in a detail not shown here. Identical values can stand only once. Compounds without any hit were thinned out: in the full panel of roughly 79,000, 15% have a hit. Unmarked numbers belong to inactive results. Active and inactive are the calls of the source. Cut-off read from the data, not from the text of the source: active = growth inhibition above about 70%; inactive = the rest.
# What was measured:
# [1] = NCI Yeast Anticancer Drug Screen. Data for the rad50 strain (AID 155);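 note: 0% = growth of vehicle-only cultures of the same strain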; conditions: S. cerevisiae rad50 strain growth inhibition, stronger effect = higher value
# In short: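 Relative growth inhibition (compound vs vehicle) was measured in yeast with a defined repair-gene alteration.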
# [2] = NCI Yeast Anticancer Drug Screen. Data for the mec2-1 strain (AID 157); conditions: S. cerevisiae mec2-1 strain, stronger effect = higher value
# In short: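 Compounds were applied to mec2-1 yeast cells. Their growth was then compared with that of vehicle-treated cultures to give growth inhibition.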
# [3] = NCI Yeast Anticancer Drug Screen. Data for the sgs1 mgt1 strain (AID 161);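 note: 0% = growth of cultures given vehicle only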; conditions: S. cerevisiae sgs1 mgt1 strain, stronger effect = higher value
# In short: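 Growth of a repair-deficient yeast mutant was monitored after compound treatment and expressed as inhibition relative to vehicle-treated cultures.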
# [4] = NCI Yeast Anticancer Drug Screen. Data for the cln2 rad14 strain (AID 165);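 note: 0% = growth equal to vehicle treated cultures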; conditions: S. cerevisiae cln2 rad14 strain, stronger effect = higher value
# In short: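 Strain: cln2 rad14 yeast, altered in cell cycle control and DNA damage repair. Read-out: growth inhibition vs vehicle.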
# [5] = NCI Yeast Anticancer Drug Screen. Data for the bub3 strain (AID 167); conditions: S. cerevisiae bub3 mutant strain, stronger effect = higher value
# In short: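 Screening used yeast with an engineered genetic alteration affecting cell cycle control. Compound-exposed cultures were compared with vehicle cultures, and reduced growth was taken as inhibition.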
# [6] = NCI Yeast Anticancer Drug Screen. Data for the mlh1 rad18 strain (AID 175); conditions: S. cerevisiae mlh1 rad18 strain growth inhibition, stronger effect = higher value
# In short: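 A repair-deficient yeast strain is exposed to test compound, and growth is scored relative to vehicle-treated controls.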
# [7] = at 5.0 µM (retest, dose inferred, filed as 0.5)
# [8] = at 50.0 µM (retest, dose inferred, filed as 5.0)
Structure (SMILES),"growth inhibition [1, 7]","growth inhibition [1, 8]",growth inhibition ([1]; at 50.0 µM),"growth inhibition [2, 7]","growth inhibition [2, 8]",growth inhibition ([2]; at 50.0 µM),"growth inhibition [3, 7]","growth inhibition [3, 8]",growth inhibition ([3]; at 50.0 µM),"growth inhibition [4, 7]","growth inhibition [4, 8]",growth inhibition ([4]; at 50.0 µM),"growth inhibition [5, 7]","growth inhibition [5, 8]",growth inhibition ([5]; at 50.0 µM),"growth inhibition [6, 7]","growth inhibition [6, 8]",growth inhibition ([6]; at 50.0 µM)
Sc1ccc(Cl)cc1,3%,51%,9.5% and 52.4%,2%,37%,10.7% and 32.1%,5%,34%,13.4% and 26.1%,-1%,38%,-45% and 14.8%,0%,59%,-33% and 62.4%,9%,64%,13.9% and 31.5%
CCC(=O)O[C@H]1CC[C@H]2[C@@H]3CCC4=C/C(=N/OC(=O)c5cccc6c(=O)c7ccccc7[nH]c56)CC[C@]4(C)[C@H]3CC[C@]12C,29%,83% (active),53.8%,26%,31%,77.4% (active),-26%,52%,79.3% (active),-14%,43%,47.1%,10%,66%,74.4% (active),29%,40%,17.6%
CCC[CH2][Sn]([CH2]CCC)([S]C1=NCCS1)[S]C1=NCCS1,96% (active),96% (active),90.7% (active),97% (active),97% (active),90.7% (active),97% (active),97% (active),90.9% (active),95% (active),95% (active),89.7% (active),95% (active),95% (active),88.3% (active),96% (active),96% (active),86.5% (active)
N.N.N.N.N.N#N.[Cl-].[Os+7],18%,78% (active),55.5%,17%,87% (active),59.4%,33%,90% (active),60.9%,14%,45%,57.4%,30%,91% (active),59.1%,31%,89% (active),74% (active)
O=C(Nc1ccccc1)c1cc([N+](=O)[O-])ccc1O,-1%,98% (active),95.7% (active),0%,97% (active),92% (active),2%,95% (active),62.5%,-2%,86% (active),32.5%,0%,96% (active),90.5% (active),12%,96% (active),97.5% (active)
N#C[S-].[Nd+3].c1cnc2c(c1)ccc1cccnc12.c1cnc2c(c1)ccc1cccnc12.c1cnc2c(c1)ccc1cccnc12,91% (active),99% (active),93% (active),98% (active),100% (active),94.8% (active),98% (active),99% (active),94.2% (active),93% (active),98% (active),93.7% (active),98% (active),99% (active),93.2% (active),98% (active),99% (active),92.8% (active)
CN(C)c1ccc(C2N(Cc3ccc(N(CCCl)CCCl)cc3Cl)CCCN2Cc2ccc(N(CCCl)CCCl)cc2Cl)cc1,1%,97% (active),93.5% (active),-12%,98% (active),90.9% (active),1%,98% (active),99% (active),1%,97% (active),15.8%,-1%,97% (active),93.8% (active),6%,98% (active),95.2% (active)
C=Cc1c2ccccc2cc2ccccc12,44%,82% (active),86.2% (active),42%,82% (active),75.2% (active),26%,31%,83.3% (active),44%,60%,77% (active),50%,36%,81.2% (active),34%,74% (active),75% (active)
[Se]C(=NCc1ccccc1)NCc1ccccc1,29%,61%,93.3% (active),4%,15%,6.1%,2%,19%,19.2%,-1%,-7%,-102%,3%,18%,46.2%,8%,29%,52.4%
